MITF inh: MITF inhibitors, primary screen, biochemical, AlphaScreen, human; Microphthalmia-associated transcription factor (Homo sapiens), O75030; AlphaScreen MITF homodimerization, bead proximity signal; inhibition, % at 2.6 µM; actives 0.91% (n = 650,000); in the data active = inhibition above about 50%;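 note: 0% = vehicle wells with protein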
GPR151 activ: activators of human GPR151, primary screen, cell-based, PathHunter beta-arrestin, luminescence. activation, % at 11.2 µM. PathHunter beta-arrestin GPR151 cells. G-protein coupled receptor 151 (Homo sapiens), Q8TDV0. actives 1% (n = 650,000). AID 1508602, 2020; in the data active = activation above about 4.9%;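 note: 0% = median of compound wells and 100% = cells with positive control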
Target sequence (Q8TDV0 whole entry, looked up): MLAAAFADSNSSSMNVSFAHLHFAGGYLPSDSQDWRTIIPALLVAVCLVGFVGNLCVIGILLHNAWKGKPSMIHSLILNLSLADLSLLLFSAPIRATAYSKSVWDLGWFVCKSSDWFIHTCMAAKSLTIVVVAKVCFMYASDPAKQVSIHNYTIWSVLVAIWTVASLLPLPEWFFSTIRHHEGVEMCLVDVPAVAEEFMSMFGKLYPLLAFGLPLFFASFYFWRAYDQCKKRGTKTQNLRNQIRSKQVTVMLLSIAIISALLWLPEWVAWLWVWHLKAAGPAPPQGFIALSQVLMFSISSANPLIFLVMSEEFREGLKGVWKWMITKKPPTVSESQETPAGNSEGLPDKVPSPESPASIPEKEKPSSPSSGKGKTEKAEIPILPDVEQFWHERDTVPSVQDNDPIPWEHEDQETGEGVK
FBW7 act: FBW7 E3 ligase activators, primary screen, biochemical, AlphaScreen, human | AlphaScreen FBW7–phospho-cyclin E peptide binding, activator screen | normalized activity (activation), % at 26.1 µM | actives 0.13% (n = 650,000); in the data active = normalized activity above about 1.9%;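 note: purified mutant Fbw7 with reduced substrate affinity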
TEAD-YAP inh: TEAD-YAP interaction inhibition, primary screen, TEAD-YAP interaction inhibitor project, luminescence, HEK-TIYL cells; TEAD-Gal4/YAP UAS-luciferase luminescence; inhibition, % at 9.12 µM; actives 1.4% (n = 640,000); AID 1259422, 2018; in the data active = inhibition above about 32%;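 note: 0% = median of test compound wells and 100% = reference inhibitor wells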
MITF confirm: MITF inhibitors, retest of hits, confirmation, biochemical, AlphaScreen, triplicate; shares compounds with MITF inh; AlphaScreen MITF homodimerization, biotin/His-MITF beads; inhibition, % at 2.6 µM; actives 16% (n = 4,700); AID 1259372, 2018;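 active = inhibition above a cutoff derived from the DMSO control wells, cut at about 28% in these data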;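 note: 0% = MITF dimer wells with DMSO only; inhibitors lower the bead chemiluminescence by keeping MITF from dimerizing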
AlphaScreen intf2: AlphaScreen optical interference compounds, counter-screen for MITF inhibitor project, biochemical, triplicate; shares compounds with MITF inh; LysRS AlphaScreen counterscreen, signal interference; inhibition, % at 2.6 µM; actives 7.6% (n = 4,700); AID 1259376, 2018;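 active = inhibition above a cutoff derived from the DMSO control wells, cut at about 30% in these data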
Active calls of the source: *; x = not tested or not shown. Hits are enriched below; roughly 3.4% of the tested compounds scored in any of these assays.

SMILES	MITF inh	GPR151 activ	FBW7 act	TEAD-YAP inh	MITF confirm	AlphaScreen intf2
O=C(C1CCN(Cc2cccc(O)c2)CC1)N1CCN(c2ccccc2F)CC1	76*	0	1	4	-9	-8
CCOC(=O)C1CCN(Cc2ccc(C(F)(F)F)cc2)CC1	51*	1	0	2	-1	9
CCOC(=O)C1=C(c2ccccc2)N=c2s/c(=C\c3cccs3)c(=O)n2C1c1c(OC)ccc2ccccc12 (stereo not given)	55*	-1	0	-10	-9	-7
O=C1OC(c2cccc([N+](=O)[O-])c2)=N/C1=C\c1ccc(OCc2ccccc2)cc1	64*	0	0	14	37*	16
COc1ccc(CN2CCN(C(=O)c3cccnc3)CC2)cc1	52*	0	0	-3	-3	-9
Cc1ccc(N(C(=O)C(Cl)(Cl)Cl)C2C=CS(=O)(=O)C2)cc1 (stereo not given)	8	1	0	-2	x	x
CCOC(=O)CN1CCC(Cn2cnc3ccccc32)CC1	79*	0	0	17	7	17
O=C1c2cccnc2C(=O)N1c1ccccc1F	57*	1	0	0	19	31*
CCCCNc1nc2ccccc2c2nc(-c3cccnc3)nn12	6	1	0	4	x	x
O=C1CCCN1CCCNc1nc(NC2CCN(Cc3ccccc3)CC2)nc2c1ncn2CCN1CCCC1=O	-2	1	0	2	x	x
COC(=O)C1=C(C)N(c2ccc(Cl)cc2)/C(=C\c2cccs2)C1=O	3	1	0	3	x	x
CC1CC(C)CN(C2CCN(Cc3ccccc3[N+](=O)[O-])CC2)C1 (stereo not given)	58*	-1	0	-5	0	3
Cc1cc(OCCN2CCNCC2)cc(C(C)C)c1	66*	2	0	-3	-2	20
O=C(CCc1ccccc1)Nc1nnc(-c2cccs2)s1	55*	1	0	0	0	12
CCS(=O)(=O)N1CCN(S(=O)(=O)c2ccccc2[N+](=O)[O-])CC1	4	2	0	9	x	x
CC1=C(C(=O)OC2CCCCCC2)C(c2ccccc2[N+](=O)[O-])CC(=O)N1 (stereo not given)	9	0	0	-2	x	x
Cc1ccc(Nc2nc(C(=O)NCc3ccccn3)cs2)cc1	14	-1	0	-7	x	x
CC1CN(Cc2ccc(F)c(F)c2)CC(C)O1 (stereo not given)	61*	1	1	2	3	1
Cc1ccc(OCC(=O)NNC(=O)COc2ccccc2C)cc1	0	2	0	8	x	x
O=C(CN1CCN(Cc2ccccc2)CC1)Nc1c2c(nc3c1CCC3)CCCC2	67*	1	0	5	-6	-6
c1ccc2c(CN3CCN(Cc4c[nH]c5ccccc45)CC3)cccc2c1	74*	1	0	18	-7	7
CN1CCN(C(CNC(=O)c2ccc(-c3ccccc3)cc2)c2ccsc2)CC1 (stereo not given)	55*	0	0	-8	1	-4
COc1ccc(/C=C/C(=O)Nc2nc3ccccc3n2C)cc1	17	-1	0	-17	x	x
CCOc1ccc(CN2CCN(S(=O)(=O)c3ccccc3[N+](=O)[O-])CC2)cc1OC	34	0	0	0	x	x
CC1NC(=O)NC1CCCCCC(=O)OCN1C(=O)c2ccccc2C1=O (stereo not given)	119*	0	0	-4	117*	99*
SMILES	MITF inh	GPR151 activ	FBW7 act	TEAD-YAP inh	MITF confirm	AlphaScreen intf2
CCc1ccc(NC(=O)C2CCCN(c3nc(-c4ccc(OC)cc4)no3)C2)cc1 (stereo not given)	-4	-1	0	-6	x	x
CCOc1ccc(OCC)c(S(=O)(=O)NCc2cccnc2)c1	57*	-1	0	1	9	13
Cc1cc(Cl)c(OCCOCCN2CCN(C)CC2)c(Br)c1	77*	0	0	1	16	17
CCC(CC)NC(=O)COc1ccc(Cl)cc1	3	1	0	13	x	x
O=C(CSc1nc2ncccc2[nH]1)Nc1ccc(Cl)c(F)c1	-2	0	0	2	x	x
COc1ccc(C)cc1NC(=O)CNCC1CCCO1 (stereo not given)	53*	-1	0	2	3	9
CCOC(=O)C1=C(C)N=c2s/c(=C\c3cc(Cl)c(OC)c(OC)c3)c(=O)n2C1c1ccc(OCC)cc1 (stereo not given)	51*	0	0	-2	-9	-7
Nc1nonc1C(=O)N/N=C\c1cc([N+](=O)[O-])c(Cl)cc1Cl	67*	0	1	4	-4	-6
Brc1ccccc1CN1CCN(Cc2c[nH]c3ccccc23)CC1	59*	0	0	4	-5	-4
O=C(c1ccncc1)N1CCN(CC2CC=CCC2)CC1 (stereo not given)	73*	0	0	7	-6	0
CC(C)(C)NCC(=O)Nc1c2c(nc3c1CCC3)CCCC2	75*	0	0	5	3	-3
CCOC(=O)c1c(NC(=O)C(F)(F)F)sc(C(=O)Nc2ccccc2)c1C	55*	-4	0	29	0	1
Cc1cccc(CN2CCN(CC3CC4C=CC3C4)CC2)c1 (stereo not given)	57*	-2	0	-10	7	19
c1ccc(Nc2nc(Nc3ccccc3)c3ncn(-c4ccsc4)c3n2)cc1	11	1	0	7	x	x
CCOC(=O)c1sc(NC(=O)CSc2nnc(CNC(=O)c3ccco3)n2-c2ccc(OCC)cc2)c(C(=O)OCC)c1C	2	1	0	6	x	x
Cc1ccc2c(c1C)C(C)(C)C1(C=Nc3c(ccc4ncccc34)O1)N2C (stereo not given)	57*	2	0	3	52*	52*
O=C1N(Cc2ccc(F)cc2)c2cccc3cccc(c23)N1Cc1ccc(F)cc1	-10	1	0	0	x	x
Cc1cc(C)n2nc(C(=O)Nc3ccc(Br)c(C)c3)nc2n1	51*	-2	1	-48	-7	-8
CCOC(=O)c1c(N)oc2c(-c3ccc(Cl)cc3)c3c(C(=O)OCC)c(N)oc3cc12	12	0	1	12	x	x
COc1cc(C2C(C(N)=O)=C(C)Nc3ncnn32)cc(OC)c1OC (stereo not given)	-1	1	0	6	x	x
COc1cc2[nH]c(=S)n(C3CC3)c(=O)c2cc1OC	10	1	0	19	x	x
COc1ccc(NC(=O)CC2S/C(=N/N=C3\CSC(=O)N3)NC2=O)cc1 (stereo not given)	82*	-2	-2	3	62*	100*
COCCNC(=O)C(=O)NCc1ccco1	4	-2	0	1	x	x
CCC(C)(C)c1ccc(OCCCCNCCN)cc1	-8	-1	0	2	x	x
